The values below come from PubChem BioAssay (NCATS).

In one assay the test system is CRL-7250. Put plainly: Cytotoxic Profiling of Annotated Libraries Using Quantitative High-Throughput Screening (AID 1296008). Also: potency is read from the fitted curve at half-maximal effect. The settings on record: Five cell lines viability, CellTiter-Glo ATP luminescence, 48-72 h; max response: hits give low values. Put shortly:
(§1)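 Cells exposed to compounds for 48 or 72 hr at 37 degrees Celsius. Viability read as ATP-coupled luminescence with CellTiter-Glo after 10 min at room temperature.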
In general terms: ATP-based viability assays read luminescence as a measure of living cells.

The test system of the next assay is HEK293. Described as above. The settings on record: Five cell lines viability, CellTiter-Glo ATP luminescence, 48-72 h; max response: hits give low values. Put shortly: as §1
The test system of assay [1] is HaCat. The assay is described as above. The settings on record: Five cell lines viability, CellTiter-Glo ATP luminescence, 48-72 h; max response: hits give low values. An outline of the steps: as §1
The subject of another assay is NIH3T3. The assay is described as above. The settings on record: Five cell lines viability, CellTiter-Glo ATP luminescence, 48-72 h; max response: hits give low values. An outline of the steps: as §1
Assay [2] concerns HACAT. The assay can be described thus: qHTS assay to identify novel small-molecules to repurpose for Merkel cell carcinoma treatment (AID 1296009). The settings on record: MCC and control cell lines, CellTiter-Glo viability, 72 h; series mostly up to 44.8 µM. Put shortly:
(§2)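 CellTiter-Glo luminescence after 72 hr compound exposure at 37 degree celsius gave cell viability. Libraries NPC and MIPE were run as 8- and 11-point dose responses; RLUs normalized to DMSO (negative) and no-cell (cytotoxicity) controls.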

The test system of a further assay is MCC-13. The assay is described as above. Particulars: MCC and control cell lines, CellTiter-Glo viability, 72 h; series mostly up to 46 µM. Put shortly:
as §2

For the next assay, the system named is MCC-26. The description is as above. The settings on record: MCC and control cell lines, CellTiter-Glo viability, 72 h; series mostly up to 46 µM. Put shortly:
as §2

Another assay concerns MKL-1. The assay is described as above. The settings on record: MCC and control cell lines, CellTiter-Glo viability, 72 h; series mostly up to 46 µM. An outline of the steps:
as §2

The next assay deals with KB-3-1. Put plainly: Cytotoxic Profiling of Annotated Libraries Using Quantitative High-Throughput Screening (AID 1296008). Also: potency is read from the fitted curve at half-maximal effect. Particulars: Five cell lines viability, CellTiter-Glo ATP luminescence, 48-72 h; max response: hits give low values. An outline of the steps: as §1
Another assay concerns HEK293T. Put plainly: qHTS assay to identify novel small-molecules to repurpose for Merkel cell carcinoma treatment (AID 1296009). Particulars: MCC and control cell lines, CellTiter-Glo viability, 72 h; at 44.8 µM (top of the series) unless noted. Put shortly:
as §2
(Quantitative high-throughput screening tests each substance at several concentrations.)

Results filed as inconclusive are left out. Values without a mark were called inactive. Active and inactive are the calls of the source. Calls follow the shape of the dose curve; as a rule, active = well fitted inhibition curve with a large enough effect; inconclusive = small, poorly fitted or top-dose-only effect; inactive = flat fitted curve, though single readings scatter.
% is scaled to controls: 0 for no effect and ±100 for the full control effect.
Also: nearly all actives have a fitted effect of over 60% in size.

On to `CCC(C(=O)O)c1ccc(N2Cc3ccccc3C2=O)cc1` (stereo not given), for which the max response was -5.22% with CRL-7250, -2.44% in the assay on HEK293 and 3.06% with NIH3T3. The result in the assay with HaCat [1], with MCC-13 and in the assay with MCC-26 was inactive. The Potency result in the assay on HACAT [2] and in the assay with MKL-1 was “inactive” each time.
Regarding `CC(=O)NC1=NN(C(C)=O)C(C)(c2ccccc2)S1` (stereo not given), in the assay with CRL-7250, the max response is -15.8%. Further, the Potency in the assay with HEK293 was 4.11 µM (active); with KB-3-1, 5.17 µM (active).
Turning to `CC1(C)CC[C@]23CO[C@@]4(CCC5[C@@]6(C)CC[C@H](O[C@@H]7OC[C@H](O[C@@H]8O[C@H](CO)[C@@H](O)[C@H](O)[C@H]8O)[C@H](O)[C@H]7O[C@@H]7O[C@H](CO)[C@@H](O[C@@H]8O[C@H](CO)[C@@H](O)[C@H](O)[C@H]8O)[C@H](O)[C@H]7O)[C@@](C)(CO)C6CC[C@@]5(C)[C@]4(C)C[C@H]2OC2OCC(O)C(O)C2O)C3C1` (stereo not given in full), the Potency with CRL-7250 was 1.55 µM (active); in the assay with HEK293 it was 2.45 µM (active). Besides, the max response in the assay on KB-3-1 was -11.5%.
For `c1cc(Nc2cc(C3CC3)[nH]n2)nc(Nc2ccc3nc[nH]c3c2)n1`, the Potency in the assay with CRL-7250 is 0.82 µM (active); with HEK293, 1.16 µM (active); with KB-3-1, 1.3 µM (active).
Turning to `Cn1cncc1C(N)(c1ccc(Cl)cc1)c1ccc2c(c1)c(-c1cccc(Cl)c1)cc(=O)n2C` (stereo not given), the results for the Potency with CRL-7250, in the assay on HEK293 and in the assay with KB-3-1 were 23.1 µM (active), 0.259 µM (active) and 16.4 µM (active), respectively.
On to `CC(C)N(CCCCOCC(=O)NS(C)(=O)=O)c1cnc(-c2ccccc2)c(-c2ccccc2)n1`, for which the results for the max response with CRL-7250 and with NIH3T3 were -11.5% and -0.443%, respectively. The molecule was classed as inactive in the assay on HEK293, in the assay with HaCat [1] and in the assay with HEK293T. The Potency entry in the assay with HACAT [2] is “inactive”.
As for `CCCN1CCC(c2cccc(S(C)(=O)=O)c2)CC1`, the figures for the max response in the assay with CRL-7250, with HEK293 and with KB-3-1 were -0.494%, -1.41% and -3.93%, respectively.
`Cc1ccc(C(=O)N(CCCN)C(c2oc3cc(Cl)ccc3c(=O)c2Cc2ccccc2)C(C)C)cc1` (stereo not given): the values for the max response in the assay on CRL-7250 and with HEK293 were -42.6% and -125%, respectively. Also, the Potency in the assay on KB-3-1 was 0.0065 µM (active).
Take `CO[C@@H](C)Cn1c(=O)n(C)c2cnc3ccc(-c4cncc(C(C)(C)O)c4)cc3c21`: the Potency in the assay on CRL-7250 was 0.082 µM (active); in the assay with HEK293 it was 0.231 µM (active); in the assay on KB-3-1, 0.651 µM (active); in the assay with NIH3T3, 0.326 µM (active).
`Cc1cnc(Nc2ccc(F)cc2Cl)nc1-c1c[nH]c(C(=O)NC(CO)c2cccc(Cl)c2)c1` (stereo not given): the values for the max response in the assay with CRL-7250 and in the assay on KB-3-1 were -0.447% and -9.44%, respectively. The Potency in the assay on HEK293 is 5.8 µM (active).
Regarding `CCC(C)C(=O)OC1CC(O)C23C4OCC5(C(O)CC2C1(C)C(O)O4)C3C(=O)CC1(C)C(c2ccoc2)CC2OC215` (stereo not given), the Potency in the assay on CRL-7250 is 3.55 µM (active); with HEK293 it was 2.52 µM (active); in the assay on KB-3-1, 1.78 µM (active).
`Cc1ccc(NC(=O)c2ccc(CN3CC[C@H](N(C)C)C3)c(C(F)(F)F)c2)cc1Nc1nccc(-c2cncnc2)n1`: the max response in the assay with CRL-7250 was -22.1%; in the assay with KB-3-1, -1.65%. Also, the Potency in the assay on HEK293 is 5.63 µM (active).
For `COc1ccc(Oc2cc(C)c(-c3csc(NC(=O)c4ccncc4)n3)c(C)c2)cc1`, the Potency was 0.651 µM (active) in the assay with CRL-7250, 0.326 µM (active) in the assay with HEK293 and 0.146 µM (active) with KB-3-1.
Consider `C/C(=C\CCC(C)CCO)C(=O)O[C@@H]1[C@@H](O)[C@H](OC2OC=C(C(=O)O)C3CCC(C)(O)C23)O[C@H](CO)[C@H]1O` (stereo not given in full), for which the call in the assay on CRL-7250 and in the assay with KB-3-1 was inactive. The max response in the assay with HEK293 is 0.262%; with NIH3T3, -17.6%.
For `CC1(C)CCC[C@]2(C)[C@H]3CC(=O)O[C@]3(C)CC[C@@H]12`, the max response in the assay on CRL-7250 is -21.8%; with HEK293, -37.4%; in the assay with KB-3-1, -11%.
Consider `C=C1C[C@@]23CCC4[C@@](C)(CCC[C@@]4(C)C(=O)OC)C2CC[C@@H]1C3` (stereo not given in full), for which the result in the assay on CRL-7250, in the assay on HEK293, with HaCat [1] and in the assay on HEK293T was inactive. The max response in the assay with NIH3T3 was 0.656%. Moreover, in the assay on HACAT [2], the Potency result is “inactive”.
On to `C[C@H](NC(=O)CCc1nc2ccccc2c(=O)[nH]1)c1ccccc1`, for which the max response in the assay on CRL-7250 is -24%; in the assay with HEK293, -7.11%; in the assay on KB-3-1, -7.76%; in the assay on NIH3T3, -5.46%.
For the molecule `CCC(C)C(=O)O[C@H]1CCC=C2C=C[C@H](C)[C@H](CC[C@@H](O)C[C@@H](O)CC(=O)O)[C@H]21` (stereo not given in full), in the assay on CRL-7250, the Potency was 7.96 µM (active). The max response was 0.832% with HEK293, 7.29% with KB-3-1 and -16.9% in the assay with NIH3T3.
Regarding `Cc1ccccc1NC(=O)Nc1ccc(CC(=O)N(C)[C@@H](CC(C)C)C(=O)NCC[C@H](NC(=O)[C@@H]2CCCN2S(=O)(=O)c2cc(Cl)cc(Cl)c2)C(=O)O)cc1`, the max response was -22.4% in the assay on CRL-7250 and -5.85% with NIH3T3. Besides, the molecule was called inactive with HEK293 and with HaCat [1]. In addition, in the assay on HACAT [2], the Potency entry is “inactive”. Further, the outcome in the assay on HEK293T was “inactive [at 17.4 µM]”.
For `CCNCc1nc2c(N)nc3ccccc3c2n1CC(C)(C)O`, the result with CRL-7250, with HaCat [1] and with NIH3T3 was inactive. In the assay with HEK293, the max response was -9.18%. In addition, the Potency entry with HACAT [2] was “inactive”.
